FBPA Giardia inh: blocks Giardia fructose-bisphosphate aldolase activity. purified Giardia FBPA. Potency, µM (titrated, usually from 59.6 µM), for inactives: at the top dose activity, negative = inhibition, actives largely listed as inhibitors. 290,000 compounds, 0.71% hits. AID 2451; note: potency is the fitted concentration of half-maximal effect; % is set by controls: 0 for no effect and ±100 for the full control effect; nearly all actives have a fitted effect of over 55% in size
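40 nM FBPA preincubated 10 min at RT with compound (up to 57.5 uM final), then substrate plus GAPDH/TPI/NAD/arsenate coupling and diaphorase/resazurin added. Fluorescence read after 20 min at RT, 525/598 nm.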
RE007 growth inh: less growth of the S. pombe RE007 Vpr strain | S. pombe RE007 Vpr strain, BacTiter-Glo ATP luminescence, 24 h | Potency, µM (top dose mostly 92.2 µM), for the others: at the top dose activity change, negative = less growth, actives largely listed as inhibitors | 360,000 compounds, 0.21% hits | AID 651644; active = well fitted falling curve with a large enough effect; inconclusive = small, poorly fitted or top-dose-only effect; inactive = no such curve, though single readings can be large or run the other way; note: potency is the fitted concentration of half-maximal effect; % is set by controls: 0 for no effect and ±100 for the full control effect; nearly all actives have a fitted effect of over 50% in size
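Fission yeast strain RE007, carrying one chromosomally integrated HIV-1 vpr copy, was seeded at OD 0.01 in PMG+AL medium with 23 nL pinned compound. After 24 h at 30 °C and 99% humidity, viability was read by BacTiter-Glo luminescence.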
Tb PYK inh: T. brucei pyruvate kinase inhibition. TbPYK enzyme, Kinase-Glo Plus ATP luminescence, 45 min. Potency, µM (series often up to 76.8 µM), for the others: at the highest dose activity, negative = inhibition, usual class: inhibitors. 410,000 compounds, 0.12% hits; note: potency is the fitted concentration of half-maximal effect; % is set by controls: 0 for no effect and ±100 for the full control effect; nearly all actives have a fitted effect of over 50% in size
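Assay buffer: 50 mM TEA pH 7.2, 100 mM KCl, 10 mM MgCl2, 0.05% BSA, 0.01% Tween-20. Pyruvate kinase from T. brucei plus substrate met compound, then ADP (130 uM final). Luminescence was read post 45 min RT.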
LmPK inh: inhibitors of Leishmania mexicana pyruvate kinase; purified LmPK, Kinase-Glo ATP luminescence, 1 h; Q27686; 290,000 compounds, 0.37% hits; Potency, µM (doses to about 57.5 µM), for inactives: at the top dose activity change, negative = inhibition, hits mostly inhibitors; AID 1721; note: potency is the fitted concentration of half-maximal effect; % is set by controls: 0 for no effect and ±100 for the full control effect
Target sequence (Q27686 whole entry, looked up): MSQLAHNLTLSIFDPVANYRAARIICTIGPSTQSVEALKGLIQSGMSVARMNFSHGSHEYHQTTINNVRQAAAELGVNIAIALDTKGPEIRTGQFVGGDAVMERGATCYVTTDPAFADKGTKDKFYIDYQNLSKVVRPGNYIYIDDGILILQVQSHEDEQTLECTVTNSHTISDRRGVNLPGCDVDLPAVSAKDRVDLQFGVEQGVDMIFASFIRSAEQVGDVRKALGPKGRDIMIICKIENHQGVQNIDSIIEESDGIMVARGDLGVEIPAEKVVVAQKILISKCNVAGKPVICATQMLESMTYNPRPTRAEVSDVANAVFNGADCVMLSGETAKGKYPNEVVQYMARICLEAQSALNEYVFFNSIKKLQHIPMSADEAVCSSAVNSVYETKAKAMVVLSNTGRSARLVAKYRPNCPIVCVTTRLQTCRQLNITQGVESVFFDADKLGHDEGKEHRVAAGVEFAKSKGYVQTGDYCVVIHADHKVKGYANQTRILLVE
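In 50 mM imidazole pH 7.2 with 7 mM MgCl2, LmPK (0.1 nM) turned over PEP (0.5 mM) and ADP (0.1 mM) for 1 h at room temperature. Luciferase read-out of ATP.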
CHX counter: counter-screen hit for Shiga toxin inhibitors, cycloheximide. max response, %. 300,000 compounds, 12% hits. cell reporter, cycloheximide protein synthesis inhibition counterscreen; in the data active = max response mostly above about 13%, no sharp cut-off; inactive = mostly below about 14%; note: read at 38.3 µM for the half of the compounds with a filed dose; 0% is about no effect
Shiga toxin inh: Shiga toxin inhibition; AID 2315; 290,000 compounds, 9.2% hits; inhibition, % at 38.7 µM; Vero cells, Shiga toxin protein synthesis inhibition reporter; in the data active = inhibition mostly above about 28%, no sharp cut-off; inactive = mostly below about 43%; note: 0% is about no effect
Starred values were filed as active, the others as inactive; ? = inconclusive; . = no result shown; [ ] = remark or other dose. This is one part of a sample in which hits are shown more often than they occur. Unless noted, calls come from the whole dose curve; as a rule, active = well fitted curve in the direction sought with a large enough effect; inconclusive = small, poorly fitted or top-dose-only effect, or another doubt; inactive = no such curve, though single readings can be large; an effect the other way counts as inactive or inconclusive.

SMILES	FBPA Giardia inh	RE007 growth inh	Tb PYK inh	LmPK inh	CHX counter	Shiga toxin inh
O=C(CC1CS(=O)(=O)CC1CC(=O)Nc1ccc2c(c1)OCCO2)Nc1ccc2c(c1)OCCO2 (configuration not stated)	-22%	-7%	-10%	-6%	51*	107*
O=C1c2oc3ccccc3c(=O)c2C(c2ccc(O)cc2)N1Cc1ccc2c(c1)OCO2 (configuration not stated)	.	.	0%	.	.	.
COn1c(-c2ccccc2)nc2ccc(Cl)cc21	-5%	-25%	-4%	-12%	31*	72*
CC1(C)CC(c2nc(-c3ccccc3)cs2)CCS1 (configuration not stated)	1%	-2%	-3%	-7%	16*	-2
O=C(C=C=Nc1ccccc1)C(=O)N=C=Cc1ccccc1	-17%	0%	-5%	2%	24*	72*
COc1ccc(N2CC(NC(=O)/C=C\c3ccccc3)CC2=O)cc1 (configuration not stated)	.	.	0%	.	.	.
COc1ccc(NC(=S)Nc2ccc(N)c([N+](=O)[O-])c2)cc1	-17%	8%	-5%	-6%	21*	42
Cc1ccc2c(c1)OC(c1ccc3c(c1)OCCO3)CC2=O (configuration not stated)	14%	30%	-1%	-2%	29*	67*
CC1CN=C(NCc2ccccc2Cl)S1 (configuration not stated)	13%	-18%	2%	0%	25*	42*
CCOC(=O)c1ccc2[nH]c3c(c2c1)CCCCC3=O	1%	-2%	4%	0%	15*	50*
CC(/C=C/c1ccccc1F)=N\NC(=O)C(C)C	1%	.	-8%	2%	35*	42*
NS(=O)(=O)c1ccc(NC(=O)c2ccc3c(c2)CCCC3)cc1	-2%	-3%	2%	-3%	48*	45
CCN(CC)c1ccc2cc(-c3nnc(-c4ccccc4)o3)c(=O)oc2c1	-2%	4%	-20%	7%	35*	70*
CC(C)Sc1nnc(-c2c[nH]c3ccccc23)n1C	-1%	14%	-12%	-2%	50*	121*
Cc1ccnc(SCC(=O)c2ccc(Br)cc2)c1C#N	3%	-1%	-21%	2%	84*	96*
O=C(CNC(=O)c1ccc(Br)o1)NCc1ccc(Cl)cc1	.	-3%	1%	-1%	-1	-4
CCc1ccc(-c2csc3nc[nH]c(=O)c23)cc1	-5%	4%	-3%	-2%	22*	15
COc1ccc([N+](=O)[O-])cc1NC(=O)c1cn(-c2ccc(C)c(C)c2)c(=O)c2ccccc12	0%	-13%	-7%	2%	-1	-2
Cc1ccc2oc(-c3cc(NC(=O)c4ncn[nH]4)ccc3O)nc2c1	7%	-12%	3%	2%	9	79
COC(=O)[C@H]1C[C@@H]1[C@H](NC(C)=O)c1ccccc1	1%	.	.	.	.	.
O=C(CSc1nnnn1-c1cccc2ccccc12)NC(C(=O)O)(c1ccccc1)c1ccccc1	5%	0%	6%	7%	4	-16
Clc1ccccc1Nc1ncnc2c1nnn2Cc1ccccc1	0%	22%	-2%	2%	12	14
O=C(NCCCN1CCOCC1)c1sc2cc(F)ccc2c1Cl	-4%	-9%	-8%	-2%	38*	42*
Cc1nn(-c2ccccc2)c(Cl)c1/C=N/Nc1nnc(C)c(=O)[nH]1	-4%	-4%	1%	1%	-3	8
CC(=O)NC(CC(C)C)C(=O)NC(Cc1ccccc1)C(N)=O (configuration not stated)	8%	-15%	-1%	3%	8.8*	9
SMILES	FBPA Giardia inh	RE007 growth inh	Tb PYK inh	LmPK inh	CHX counter	Shiga toxin inh
CC[C@H](C)[C@H](NC(=O)[C@H](C)NC(=O)[C@@H](N)C(C)C)C(=O)N[C@H](C(=O)N[C@H](C(=O)N[C@@H](CC(C)C)C(=O)N[C@H](C(=O)N[C@@H](CCCCN)C(=O)O)C(C)C)C(C)C)[C@@H](C)O	8%	.	.	.	-2	-6
O=C(Cc1ccccc1)Nc1nc(=O)c2ccccc2s1	.	20%	1%	1%	0	-3
c1ccc2sc(Sc3ncnc4sccc34)nc2c1	-5%	-9%	0%	-28%	42*	46*
O=C(c1ccc(F)cc1)N1CCCC(c2nc(-c3ccncc3)no2)C1 (configuration not stated)	.	3%	0%	.	.	.
CCOC(=O)c1c(C)oc2c1cc(NS(=O)(=O)c1ccc(C(=O)O)cc1)c1ccccc12	?	-7%	-11%	-3%	0	15
Cn1c(-c2ccccc2)c(/C=N/NC(=O)c2cccnc2)c2ccccc21	-4%	16%	-5%	-1%	21*	68*
Cc1nc(NC(=O)/C=C/c2ccc(Cl)cc2Cl)sc1C(=O)N(C)C	1%	3%	-6%	2%	-4	12
COc1cccc(C(=O)Nc2cccc(C(=O)OCc3cc(=O)n4c(C)csc4n3)c2)c1	.	.	3%	.	.	.
CCC(C)C(C(=O)OCC[N+](C)(CC)CC)c1ccccc1 (configuration not stated)	.	.	1%	.	.	.
CC(C)[C@H](NC(=O)c1ccccc1F)C(=O)Nc1ccc2c(c1)OCO2	.	-8%	-1%	.	.	.
O=C(CSc1nc2ccccc2o1)N/N=C/c1ccccc1	-5%	-8%	0%	0%	25*	61*
O=C(CN1CCCC1)Nc1nnc(-c2cccs2)s1	-10%	-11%	-9%	-5%	28*	89*
CCc1ccc(C(=O)C(C)OC(=O)c2nc3nc(C)cc(C)n3n2)cc1 (configuration not stated)	.	3%	3%	.	.	.
O=C(/C=C/c1ccccc1Cl)Nc1cccnc1	-5%	-11%	-1%	-10%	60*	80*
Cc1ccccc1CCN1CCCC(CN(C)C(=O)C(=O)c2ccco2)C1 (configuration not stated)	-13%	3%	7%	-3%	18*	37
Cc1cc(-c2csc(NC(=O)c3cccc(S(=O)(=O)N(C)C)c3)n2)c(C)n1-c1ccccc1	-7%	7%	-7%	0%	9	39*
COc1ccc(Cl)cc1Nc1cc(C)nc2nc(-c3ccccc3C)nn12	.	.	-1%	.	.	.
CCOC(=O)c1ccccc1N/C=C/C(=O)c1ccccc1	.	-10%	1%	.	.	.
CCCC(=O)O[C@]1(C(=O)CCl)[C@H](C)C[C@@H]2[C@H]3CCC4=CC(=O)C=C[C@]4(C)[C@@]3(F)C(=O)C[C@@]21C	.	.	3%	.	.	.
COc1ccc(C(=O)Nc2ccc(Cl)cn2)cc1Cl	-22%	-7%	9%	-3%	50*	79*
S=C(c1ccc(-c2cccc(Cl)c2)o1)N1CCCCC1	1%	-11%	-17%	-9%	49*	55*

High-throughput results: PubChem BioAssay, National Center for Advancing Translational Sciences (NCATS)
